Screening data as filed in PubChem BioAssay.
APE1 inh-1 – qHTS Assay for Inhibitors of the Human Apurinic/apyrimidinic Endonuclease 1 (APE1); recombinant APE1, TAMRA/BHQ-2 abasic DNA cleavage fluorescence; Potency, µM (doses to about 65.8 µM), inactives show at the top dose activity change, negative = inhibition, actives largely listed as inhibitors; 350,000 compounds, 0.35% hits;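 note: plate controls were vehicle for no effect and reference inhibitor for full effect; nearly all actives have a fitted effect of over 55% in size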
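Step 1: APE1 (0.75 nM) with compound, 15 min RT. Step 2: add 50 nM fluorophore/quencher THF duplex. Step 3: three fluorescence reads 60 s apart (525/598 nm); read 3 minus read 1 = reaction progress.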
RECQ1 inh-1 – qHTS Assay for Inhibitors of RecQ-Like Dna Helicase 1 (RECQ1). ATP-dependent DNA helicase Q1 (Homo sapiens), P46063. RECQ1 DNA unwinding, red fluorescence kinetic read. Potency, µM (top dose mostly 57.3 µM), for the others: at the top dose activity, negative = inhibition, most hits filed as inhibitors. 240,000 compounds, 0.54% hits. AID 2549, 2010;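 note: plate controls were vehicle for no effect and no enzyme for full effect; nearly all actives have a fitted effect of over 30% in size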
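RECQ1T1 50 nM; forked duplex (20 bp + 30-nt ss tails) 200 nM, ATP 2 mM final; pH 8.0, 2 mM MgCl2, 2.5 ug/ml poly(dI-dC); 15 min compound preincubation; discontinuous kinetic read over 2 h at RT.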
GCN5L2 inh – qHTS Assay for Inhibitors of GCN5L2; 390,000 compounds, 0.21% hits; GCN5L2 HAT assay, ThioGlo1 CoA-SH fluorescence; Potency, µM (series often up to 58.9 µM), for inactives: at the top dose activity change, negative = inhibition, actives largely listed as inhibitors; AID 504327, 2011
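ThioGlo1-coupled HAT assay: 20nM GCN5L2, 70uM acetyl-CoA, 75uM H3(1-25) peptide, pH 7.5. Fluorescence read at 340/540nm at start and after 20 min at room temperature.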
BLM inh – qHTS Assay for Inhibitors of Bloom's syndrome helicase (BLM); recombinant BLM DNA unwinding, fluorescence dequenching; AID 2528, 2010; Potency, µM (titrated, usually from 56.1 µM), for inactives: at the top dose activity change, negative = inhibition, usual class: inhibitors; 350,000 compounds, 0.2% hits; RecQ-like DNA helicase BLM (Homo sapiens), P54132;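 note: plate controls were vehicle for no effect and no enzyme for full effect; nearly all actives have a fitted effect of over 35% in size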
TDP1 block – qHTS Assay for Inhibitors of Tyrosyl-DNA Phosphodiesterase (TDP1) | Tyrosyl-DNA phosphodiesterase 1 (Homo sapiens), Q9NUW8 | recombinant TDP1, AlphaScreen DNA substrate cleavage | Potency, µM (top dose mostly 130 µM), for inactives: top-dose activity change, negative = inhibition, most hits filed as inhibitors | 350,000 compounds, 0.28% hits; note: nearly all actives have a fitted effect of over 40% in size
Target sequence (Q9NUW8 whole entry, looked up): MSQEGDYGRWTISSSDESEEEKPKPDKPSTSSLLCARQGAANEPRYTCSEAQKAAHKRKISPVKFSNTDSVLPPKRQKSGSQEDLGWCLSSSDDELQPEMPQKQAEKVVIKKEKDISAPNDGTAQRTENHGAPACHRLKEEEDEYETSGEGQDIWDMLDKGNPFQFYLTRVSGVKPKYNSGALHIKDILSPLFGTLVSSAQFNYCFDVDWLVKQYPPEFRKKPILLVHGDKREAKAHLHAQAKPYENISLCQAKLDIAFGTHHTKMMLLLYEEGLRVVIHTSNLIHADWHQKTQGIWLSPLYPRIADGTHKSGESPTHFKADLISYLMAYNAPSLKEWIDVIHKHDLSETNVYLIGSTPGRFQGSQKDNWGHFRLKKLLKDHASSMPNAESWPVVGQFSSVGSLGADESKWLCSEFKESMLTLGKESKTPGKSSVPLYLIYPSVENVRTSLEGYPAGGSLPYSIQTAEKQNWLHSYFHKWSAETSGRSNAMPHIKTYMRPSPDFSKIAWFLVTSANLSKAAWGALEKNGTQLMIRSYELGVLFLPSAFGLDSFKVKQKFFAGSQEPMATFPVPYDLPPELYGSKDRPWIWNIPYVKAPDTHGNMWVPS
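Steps: enzyme plus compound, 15 min RT; add biotin/phosphotyrosine-FITC oligonucleotide (15 nM final), react 5 min; add donor/acceptor beads (10 ug/ml final), 10 min; read AlphaScreen. Tdp1 at 1 nM final.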
APE1 dye cs – Counterscreen for APE1 Inhibitors: Fluorescent Dye Displacement Assay. DNA fluorescent dye displacement counterscreen, fluorescence. Potency, µM (top dose mostly 28.5 µM), without a hit: top-dose activity change, negative = inhibition, usual class: inhibitors. shares compounds with APE1 inh-1. 480 compounds, 7% hits;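 note: loss of thiazole orange fluorescence as the dye is displaced from duplex DNA; 0% = ThO with dsDNA and no compound and -100% = ThO without dsDNA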
EndoIV counter – Counterscreen for APE1 Inhibitors: qHTS Assay for Inhibitors of Endonuclease IV | 560 compounds, 4% hits | shares compounds with APE1 inh-1 | AID 2565, 2010 | E. coli Endo IV, fluorogenic AP-site DNA cleavage | Potency, µM (doses to about 27.1 µM), without a hit: at the highest dose activity change, negative = inhibition, actives largely listed as inhibitors;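 note: plate controls were uninhibited enzyme wells for no effect and no enzyme buffer wells for full effect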
APE1 inh-2 – Confirmation qHTS Assay for Inhibitors of the Human Apurinic/apyrimidinic Endonuclease 1 (APE1) | shares compounds with APE1 inh-1 | purified APE1, fluorogenic abasic-site DNA cleavage | Potency, µM (highest dose often 57.1 µM), inactives show at the highest dose activity change, negative = inhibition, hits mostly inhibitors | 750 compounds, 44% hits | AID 2572, 2010; note: nearly all actives have a fitted effect of over 30% in size
APE1 FP – qHTS FP-Based Assay for Inhibitors of the Human Apurinic/apyrimidinic Endonuclease 1 (APE1). AID 2573, 2010. APE1 binding to TAMRA-labelled double-stranded DNA, fluorescence polarization displacement. 480 compounds, 7% hits. shares compounds with APE1 inh-1. Potency, µM (series often up to 28.5 µM), for the others: at the top dose activity, negative = inhibition, actives largely listed as inhibitors
RECQ1 conf – Confirmation qHTS Assay for Inhibitors of RecQ-Like Dna Helicase 1 (RECQ1); shares compounds with RECQ1 inh-1; RECQ1 helicase DNA unwinding, fluorescence; Potency, µM (titrated, usually from 229 µM), without a hit: at the top dose activity change, negative = inhibition, most hits filed as inhibitors; 610 compounds, 28% hits; note: nearly all actives have a fitted effect of over 45% in size
ADP FP counter – Counterscreen for RECQ1 Inhibitors: ADP Fluorescence Polarization Displacement Assay | 530 compounds, 27% hits | AID 2711, 2010 | shares compounds with RECQ1 inh-1 | ADP fluorescence polarization displacement counterscreen | Potency, µM (doses to about 228 µM), for inactives: at the highest dose activity change, negative = inhibition, actives largely listed as inhibitors; note: nearly all actives have a fitted effect of over 45% in size
RECQ1 inh-2 – Confirmation qHTS Assay for Inhibitors of RecQ-Like Dna Helicase 1 (RECQ1) - Round 2 Cherry Picks; recombinant RECQ1 DNA unwinding, red fluorescence; shares compounds with RECQ1 inh-1; 1,100 compounds, 15% hits; Potency, µM (highest dose often 119 µM), for the others: at the highest dose activity, negative = inhibition, most hits filed as inhibitors; note: nearly all actives have a fitted effect of over 50% in size
Starred values were filed as active, the others as inactive; i = inactive; ? = inconclusive; . = no result shown; [ ] = another dose, or the depositor's remark. The list is not random: actives were taken first. Their share in the collection is about 0.87%. Calls come from the whole dose curve; as a rule, active = well fitted curve in the direction sought with a large enough effect; inconclusive = small, poorly fitted or top-dose-only effect, or another doubt; inactive = no such curve, though single readings can be large; an effect the other way counts as inactive or inconclusive. Unless noted, % is set by controls: 0 for no effect and ±100 for the full control effect; potency is the fitted concentration of half-maximal effect.

SMILES | APE1 inh-1 | RECQ1 inh-1 | GCN5L2 inh | BLM inh | TDP1 block | APE1 dye cs | EndoIV counter | APE1 inh-2 | APE1 FP | RECQ1 inh-2 | others
Nc1ccc(Nc2ccccc2)c(S(=O)(=O)O)c1 | 14.1µM* | ? | -17.5% | 0.2% | 56.2µM* | ? | 15.1% | ? | ? | ?
CC1(C)SC2C(N3C(=O)C(c4ccccc4)NC3(C)C)C(=O)N2C1C(=O)O (configuration not stated) | . | 14.1µM* | 0.9% | -7.5% | ? | -8.1%[57.1 µM] | 14.3%[57.1 µM] | ? | ? | . | RECQ1 conf=89.1µM*;ADP FP counter=31.6µM*
CC(C)(C)OC(=O)CN1C(=O)NC(Cc2c[nH]c3ccccc23)C1=O (configuration not stated) | 4.1% | . | -3.4% | -1.7% | . | . | . | . | . | .
CC(=O)NC1=NN(C(C)=O)C(C)(c2ccccc2)S1 (configuration not stated) | 2.82µM* | 39.8µM* | -3.1% | ? | . | 5.2% | -4.2% | 1.41µM* | -5.9% | -2.1%
COCCOC(=O)c1[nH]c2c(c1C)C(=O)CC(c1ccco1)C2 (configuration not stated) | 17.8µM* | 35.5µM* | -17.5% | ? | . | -8.6% | 3.7% | 7.94µM* | -29.5% | ?
O=C(c1csnn1)N1CCC2(CCCN(c3ccc(-c4ccccc4)cc3)C2)CC1 | -0.6% | -29.5% | -19.5% | -8.7% | . | . | . | . | . | .
C=CCN=c1scc(-c2ccco2)n1/N=C/c1ccc(O)c(O)c1O | ? | -10.3% | -25.0% | -26.8% | . | . | . | . | . | .
CCn1c(SCC(=O)OC)nc2sc3c(c2c1=O)CCC3 | ? | ? | -21.4% | -22.0% | . | . | . | . | . | ?
CC1(C)CCCN(C(=O)c2coc(=O)c(Br)c2)C1 | 3.98µM* | 11.2µM* | -24.9% | 29.7% | 6.31µM* | . | . | 1.26µM* | . | . | RECQ1 conf=20µM*;ADP FP counter=-6.4%[91.9 µM]
